# In PubChem BioAssay AID1347131 (National Center for Advancing Translational Sciences (NCATS), 2019):
# About 2,000 (0.49%) of roughly 410,000 compounds were called active. Another 8% or so got no clear call; they are omitted. The sample as a whole holds a higher share of actives than the screen did. Values without a mark were called inactive. Calls come from the whole dose curve; tested in HEK293 reporter line.
# Assay: qHTS Assay for Foot and Mouth Disease Virus Antivirals: Primary Screen against the MLPCN compound library; note: nearly all actives have a fitted effect of over 55% in size
# Settings: FMDV antiviral cell-based qHTS; series mostly up to 57.9 µM; activity, negative = inhibition: at the top concentration
# Potency is the fitted concentration of half-maximal effect.
SMILES,"activity, negative = inhibition [%]",Potency
C=C1C(C)C2C(Cc3ccccc3)NC(=O)C23OC(=O)/C=C/C(O)CCCC(C)C/C=C/C3C1O (centres undefined),-34.8,–
O=C(Nc1ccc2nc(SCCOc3ccccc3)sc2c1)c1cccs1,-40.5,–
CCCCCc1nnc(NC(=O)c2cccc(S(=O)(=O)N3CCOCC3)c2)s1,-35.2,–
N#CC1=C(N)C(C#N)(C#N)[C@H](c2ccoc2)[C@H]2CN(Cc3ccccc3)CC=C12,-32.2,–
COc1ccc(CN2CCNC(=O)C2CC(=O)NC2CCCC2)c(OC)c1 (centres undefined),-15.3,–
CCOc1ccc(-n2c(SCc3nc(-c4ccc(OC)cc4)no3)nnc2-c2ccncc2)cc1,-39.4,–
Cc1ccc(N/C=C/C(=O)c2ccccc2)cc1C,–,7.94 µM (active)
CN(C)N(Cc1ccccc1)C(=O)C(O)(c1ccccc1)c1ccccc1,-30.8,–
COc1ccc(C(=O)NCC(=O)N2CCN(C(=O)c3ccco3)CC2)cc1[N+](=O)[O-],-58.7,–
COc1ccccc1C(=O)Nc1ccc(-c2cc(C(F)(F)F)nn2-c2ccccc2)cc1,-36.9,–
Cc1ccccc1-c1ccnc2c(-c3ccc(F)cc3)c(C)nn12,–,28.2 µM (active)
CS(=O)(=O)c1ccc(C(=O)Nc2ccc(-c3nc4ccccc4[nH]3)cc2)cc1,-32.1,–
O=C(c1cc(-c2ccc(Cl)cc2Cl)on1)N1CCCC1,–,12.6 µM (active)
CCCCC(CC)CNC(=O)c1ccc2c(=O)n(CCOC)c(=O)[nH]c2c1 (centres undefined),-33.9,–
Cc1ccc(Nc2nc(N)nc(CN3CCN(c4ccccc4F)CC3)n2)cc1,-33,–
Fc1ccccc1-c1csc(=Nc2cccnc2)n1CCCn1ccnc1,-40,–
CCCCCn1c(NC(=O)c2ccco2)c(C(=O)OCC)c2nc3ccccc3nc21,-41.5,–
O=C(Nc1ccccc1Cc1ccccc1)c1ccccc1NS(=O)(=O)c1ccc(Cl)s1,-37.5,–
CCCCN1C[C@H](CSC)[C@@H](CC(=O)NC)C1=O,-6.84,–
CCOC(=O)C1CCN(S(=O)(=O)c2cccc(C(=O)Nc3ccccc3)c2)CC1,-33.4,–
Fc1cccc(/C=N/Nc2ccc3ccccc3n2)c1,–,12.6 µM (active)
CCOCCc1nnc(NC(=O)CS(=O)(=O)Cc2ccccc2)s1,-32.2,–
O=C(NNC(=O)c1ccc2c(=O)n3c(nc2c1)CCC3)c1cccc(Cl)c1,-31.4,–
CC(C)(C)c1ccc(C(=O)Nc2nnc(SCC(=O)NCC3CCCO3)s2)cc1 (centres undefined),–,14.1 µM (active)
Cc1ccc(-n2ncc3c(N4CCCCC4)ncnc32)cc1,-57.3,–

SMILES,"activity, negative = inhibition [%]",Potency
Cc1ccc(C(=O)Nc2cc(-c3nc4cc(Cl)ccc4o3)ccc2C)c(C)c1,-31.2,–
Cc1ccc(Nc2sc(C(=O)c3ccccc3)c(N)c2C(=O)Nc2ccc(Cl)cc2)cc1,–,15.8 µM (active)
CC(OC(=O)/C=C/c1ccco1)C(=O)NC1CCCCC1C (centres undefined),-41.9,–
O=S(=O)(N/N=C\c1ccc2c(c1)OCO2)c1ccc(Cl)cc1,102,–
Cc1ccc(S(=O)(=O)Nc2c(C)cc([N+](=O)[O-])cc2C)cc1,-33.5,–
COc1ccc(C(=O)NCC(=O)N2CC=C(c3ccccc3)CC2)cc1OC,-35.2,–
Cc1[nH]n(-c2ccc(F)cc2)c(=O)c1/C=N/c1sc2c(c1C#N)CCCC2,-28.2,–
CCC(C)c1ccccc1OCCCCN1CCCC1 (centres undefined),-31.5,–
Cc1cccc(C(=O)O/N=C(\N)c2ccccn2)c1,–,8.91 µM (active)
CCn1c(=O)c(C(=O)NCc2ccc(OC)c(OC)c2)c(O)c2ccccc21,-36.9,–
CC(C(=O)Nc1ccccc1-c1ccccc1)N(C)Cc1nc2ccccc2c(=O)[nH]1 (centres undefined),-32.1,–
O=Cc1cc(Cl)ccc1OCCN1CCC(Cc2ccccc2)CC1,-35.1,–
N#CC1=C(N)Nc2nc3ccccc3n2C1c1ccc(F)cc1 (centres undefined),-40.9,–
CN(Cc1nc2ccccc2c(=O)[nH]1)C(=O)c1cccc(S(=O)(=O)N2CCCCCC2)c1,-38.5,–
COc1ccccc1OCCNC(=O)c1cc(C2CC2)nc2c1cnn2C(C)C,-40,–
Cc1c(NC(=O)CN2CCN(c3cccc(Cl)c3)CC2)c(=O)n(-c2ccccc2)n1C,-31.9,–
COc1ccc(S(=O)(=O)Nc2nc3ccccc3s2)cc1,118,–
CC(=O)N1CCN(c2ccc(NC(=O)c3cccc(F)c3)cc2)CC1,124,–
Cc1ccc(S(=O)(=O)N/N=C/c2ccc(OCC(=O)N3CCOCC3)cc2)cc1,121,–
CC(C)(C)OC(=O)N1CCC(c2c(C(=O)N3CCN(Cc4ccccc4)CC3)cnn2-c2ccc(Cl)cc2)CC1,-34,–
Cc1ccc(S(=O)(=O)N(C)C)cc1NC(=O)CSc1nc2ccccc2[nH]1,-42,–
O=C(C1COc2ccccc2O1)N1CCN(S(=O)(=O)c2ccccc2)CC1 (centres undefined),-32.6,–
CCN1C(=O)[C@H]2[C@@H](c3ccc(-c4ccc(Cl)c(Cl)c4)c(OC)c3)N[C@@](C)(C(=O)OC)[C@H]2C1=O,-42.9,–
Cc1ccc(-n2ncc3c(NC4CCCCC4)ncnc32)cc1,–,20 µM (active)
Cc1ncsc1CCC(=O)N1CCCC(c2nc(-c3ccncc3)ncc2-c2ccccc2)C1 (centres undefined),-30.6,–

SMILES,"activity, negative = inhibition [%]",Potency
CN(C)c1ccc(-c2nc3ccccc3c(=O)[nH]2)cc1,–,20 µM (active)
Cc1ccc(C(=O)OCC(=O)Nc2ccc(C)c(S(=O)(=O)N3CCCCC3)c2)c(O)c1,-35.9,–
C[C@H](NC(=O)c1ccc(C(C)(C)C)cc1)C(=O)N1CCN(C/C=C/c2ccccc2)CC1,-40.1,–
O=C(CSc1nc(=O)n(CCN2CCOCC2)c2c1CCC2)Nc1ccc(OC(F)(F)F)cc1,-40.8,–
CC1CCCCN1C(=O)CSc1c2c(nc3cc(Cl)ccc13)CCCC2 (centres undefined),-37.7,–
c1ccc2sc(NN=C3CCCCCC3)nc2c1,–,15.8 µM (active)
CC(C)C(=O)N1CCC(CN=Cc2c(O)n(C3CCCCC3)c(=O)n(C3CCCCC3)c2=O)CC1,–,25.1 µM (active)
CCOc1cccc(C(=O)Nc2nnc(-c3ccco3)s2)c1,–,11.2 µM (active)
O=C(Nc1nc2ccccc2[nH]1)c1ccc(Cl)cc1,–,12.6 µM (active)
Cc1cccc(-n2nnnc2SCC(=O)NCC2CCCO2)c1 (centres undefined),-30.1,–
CCc1ccc(S(=O)(=O)N/N=C\c2ccc3c(c2)OCO3)cc1,108,–
CCCCC(=O)N1CCN(c2nc3c(C)c(C)ccc3s2)CC1,-31.7,–
CN(C)c1ccc(N/C=C/C(=O)c2ccco2)cc1,–,8.91 µM (active)
O=C(/C=C/Nc1ccccc1F)c1ccc(Br)cc1,–,12.6 µM (active)
O=C(/C=C/c1cccs1)c1cc(Cl)ccc1OC(=O)N1CCOCC1,–,17.8 µM (active)
O=C(NCCN1CCC(n2c(=O)[nH]c3ccccc32)CC1)c1ccc(Cl)cc1,-37.5,–
Cc1nn(C(C)C)c(C)c1CN1CCCC(C(=O)c2cccc(OC(C)C)c2)C1 (centres undefined),-35.4,–
Cc1ccc(OCCSc2nc3ccc(NC(=O)c4ccc(F)cc4)cc3s2)cc1,-39.9,–
O=C(CN1CCN(c2ccccn2)CC1)Nc1cccc(C(F)(F)F)c1,-43.4,–
COc1ccc(C2C3C=CCC(c4cccc(-c5ccc(C)cc5)c4)C3C(=O)N2Cc2ccccc2)cc1Cl (centres undefined),–,12.6 µM (active)
Nc1nc(COC(=O)CCC(=O)c2ccc(Cl)cc2)nc(Nc2ccccc2)n1,-36.9,–
COc1ccc(N2CCN(C(=O)CN3CCSc4ccccc43)CC2)cc1,-32.5,–
O=C(Nc1cccc(S(=O)(=O)N2CCCCC2)c1)c1cnccn1,-31.3,–
CCOc1ccc(-c2ccc(/C=C3/C(=N)N4C=CSC4=NC3=O)o2)c([N+](=O)[O-])c1,-9.4,–
COc1ccccc1N1CCN(C(=O)c2ccccc2Oc2ccccc2)CC1,-42.1,–

SMILES,"activity, negative = inhibition [%]",Potency
CC(C)C(OC(=O)c1cccc(S(=O)(=O)NCC(F)(F)F)c1)C(=O)NC(N)=O (centres undefined),104,–
CCOc1ccc2nc(NC(=O)c3ccccn3)sc2c1,–,12.6 µM (active)
Cc1ccc2c(c1)-c1c(cnn1CC(=O)N(Cc1ccco1)C1CCCCC1)CO2,-31.6,–
O=C(NCc1ccc(F)cc1)C(=O)NCC(c1cccs1)S(=O)(=O)c1cccs1 (centres undefined),-30.9,–
CCCN1C(=O)c2cc(C(=O)Nc3ccccc3OC)ccc2C1Nc1ccccc1OC (centres undefined),-38.9,–
Cc1ccc(S(=O)(=O)N(C)CCCC(=O)Nc2ccncc2)cc1,-35,–
CN(C)c1cccc(F)c1C(=O)NC(=O)Nc1ccc(Cl)cc1,-36.3,–
Cc1onc(-c2ccc3c(c2)OCO3)c1-c1ccc2[nH]ccc2c1,-30.6,–
Cc1ccc(-c2cc(-c3ccccc3)cc(-c3ccccc3)[n+]2-c2ccccc2C(=O)O)cc1,-33.8,–
O=C(Cc1ccccc1)NCC(=O)OCc1ccccc1F,-16.4,–
O=C(COc1ccc(Oc2ccccc2)cc1)NCc1cn2ccccc2n1,-32.5,–
Cc1ccc(C)c(N2CCN(C(=O)c3cnn(-c4ccccc4Cl)c3C3CCN(C(=O)OC(C)(C)C)CC3)CC2)c1,-38.2,–
Cc1ccc(-n2ncc3c(N4CCN(c5ccc(F)cc5)CC4)ncnc32)cc1,-27.8,–
O=C(N/N=C/c1cccs1)C(O)c1ccccc1 (centres undefined),110,–
CCN(Cc1cc(=O)oc2cc(C)ccc12)c1ccccc1,-38.6,–
COCc1ccc(C(=O)Nc2cccc(S(=O)(=O)N(C)c3ccccc3)c2)cc1,–,15.8 µM (active)
CC(=O)N1CC=C2C(C#N)=C(N)C(C#N)(C#N)C(CCc3ccccc3)C2C1 (centres undefined),-30,–
COc1ccc(-c2cnc(SCC(=O)Nc3ccc4c(c3)OCO4)n2Cc2ccco2)cc1,-34,–
CS(=O)(=O)c1ccc(C(=O)Nc2cccc(-c3nc4ccccc4[nH]3)c2)cc1,-32.3,–
O=C(Nc1ccc(F)cc1F)c1ccc2c(c1)[nH]c(=O)n2Cc1ccc(F)cc1,-32.6,–
CCN(CC)c1ccc2c(Cl)c(Br)c(=O)oc2c1,–,31.6 µM (active)
Nc1nonc1-n1nnc(C(=O)N/N=C/c2ccc(O)cc2)c1COc1ccc(F)cc1,-32.2,–
CC(C)CC(=O)Nc1nnc(SCC(=O)Nc2ccc(F)cc2)s1,-44.4,–
O=c1c2ccccc2sc2ccc(C#CC3(O)CCCCC3)cc12,-68.8,–
